According to PMC4336329 (PLoS ONE, 2015):
Screen size: about 310,000 compounds; about 2,200 (0.71%) showed an effect of 50% or more. Effects have a minus sign here. This is one part of a sample in which strong results are shown more often than they occur.

What follows are compounds tested against human ether-à-go-go-related gene (hERG) potassium channel (human, UniProt Q12809) (assay: primary screen, population patch clamp on CHO cells stably expressing hERG; higher = less effect of the substance).
Protocol: Briefly, Chinese hamster ovary (CHO) cells stably expressing the hERG channel were dislodged from tissue culture flasks and dispensed into PPC plates. […] During the recording, background leak currents were estimated by a 100 ms step to -80 mV from an initial holding potential of -70 mV and subtracted from the subsequent current measurement. The campaign was conducted in two phases using slight differences in recording protocol. In the first phase, the initial voltage pulse used a 100 ms step to -30 mV from a holding potential of -70 mV, a 2 s conditioning step to +25 mV, and a 2 s test step to -30 mV. During the second phase of the screen, the potential during the conditioning step was raised to +45 mV. In both phases of the campaign, a secondary voltage pulse was applied using the same parameters as the second phase initial pulse. The initial and secondary pulses were applied in the absence of compound, and upon application of 1 μM and 10 μM test concentrations. Small molecule effects on hERG current density were quantified by […].

human ether-à-go-go-related gene (hERG) potassium channel, sequence (Q12809 whole entry, looked up): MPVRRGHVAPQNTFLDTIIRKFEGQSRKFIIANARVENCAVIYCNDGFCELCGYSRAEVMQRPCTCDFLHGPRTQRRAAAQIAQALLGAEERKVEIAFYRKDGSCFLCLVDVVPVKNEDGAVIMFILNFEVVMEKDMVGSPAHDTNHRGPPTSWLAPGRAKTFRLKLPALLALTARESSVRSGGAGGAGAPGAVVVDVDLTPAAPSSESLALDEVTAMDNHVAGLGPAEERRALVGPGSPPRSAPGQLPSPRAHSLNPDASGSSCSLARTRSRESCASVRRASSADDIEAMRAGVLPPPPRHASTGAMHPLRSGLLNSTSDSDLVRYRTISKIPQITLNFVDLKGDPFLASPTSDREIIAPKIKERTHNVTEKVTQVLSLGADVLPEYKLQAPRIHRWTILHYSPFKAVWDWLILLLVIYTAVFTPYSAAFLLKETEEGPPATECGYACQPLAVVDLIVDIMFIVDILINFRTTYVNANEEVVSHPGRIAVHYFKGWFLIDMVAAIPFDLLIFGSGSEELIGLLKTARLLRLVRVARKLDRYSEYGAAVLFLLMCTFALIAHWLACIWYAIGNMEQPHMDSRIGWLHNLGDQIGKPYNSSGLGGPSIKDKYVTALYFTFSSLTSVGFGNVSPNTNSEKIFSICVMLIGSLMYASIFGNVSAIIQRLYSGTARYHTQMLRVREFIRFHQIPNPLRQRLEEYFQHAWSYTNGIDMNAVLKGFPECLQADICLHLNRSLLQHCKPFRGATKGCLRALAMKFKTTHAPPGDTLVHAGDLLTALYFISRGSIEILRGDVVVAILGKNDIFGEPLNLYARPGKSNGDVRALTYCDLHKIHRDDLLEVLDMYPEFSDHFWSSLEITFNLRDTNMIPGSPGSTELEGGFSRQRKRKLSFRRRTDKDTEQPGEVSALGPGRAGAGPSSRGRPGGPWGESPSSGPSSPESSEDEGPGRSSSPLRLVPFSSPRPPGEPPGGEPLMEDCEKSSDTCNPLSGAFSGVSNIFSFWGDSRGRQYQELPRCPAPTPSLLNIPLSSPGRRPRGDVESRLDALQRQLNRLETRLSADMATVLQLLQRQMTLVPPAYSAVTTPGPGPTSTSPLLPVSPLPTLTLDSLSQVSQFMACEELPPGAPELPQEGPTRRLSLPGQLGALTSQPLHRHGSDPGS

| SMILES | hERG current change (%, negative = inhibition) at 1uM [%] |
| --- | --- |
| COC(=O)c1ccc(-c2nc(O)c(C)s2)cc1 | 9.1 |
| COc1ccc(OCC(O)CN2CCN(CC(O)COc3ccc(OC)cc3)CC2)cc1 (stereo not drawn) | 3.29 |
| COc1ccc(CN2CCSc3sccc3C2=O)cc1 | 3.85 |
| OCC1(CCc2ccccc2)CCCN(CCCC(F)(F)F)C1 (stereo not drawn) | -13.2 |
| Cc1ccc(N(CC(=O)NCC2CCCO2)C(=O)Cn2nnc(-c3cccs3)n2)cc1 (stereo not drawn) | 2.07 |
| COc1cc(Cl)c(C)cc1NC(=O)COc1ccccc1[N+](=O)[O-] | -2.79 |
| CCCCCn1c(=O)[nH]c2cc(C(=O)NCCN3CCOCC3)ccc2c1=O | 6.68 |
| CN1C(=O)C2(C(C#N)=C(N)Oc3c2oc(CO)cc3=O)c2ccccc21 (stereo not drawn) | 12 |
| CCCCCC(=O)N1CCN(CCN=CC2=C(O)CC(c3ccc(OC)cc3)CC2=O)CC1 (stereo not drawn) | -54.5 |
| Cc1ccccc1Nc1nc2nonc2nc1N1CCOCC1 | 6.45 |
| Cc1ccc(CN2C3CCCC2CC(NC(=O)c2ccc(F)cc2)C3)cc1 (stereo not drawn) | -77 |
| Cn1c(Nc2ccccc2)nc2ccccc21 | 8.25 |
| O=C(O)CN1CCN(c2ncc(C(F)(F)F)cc2Cl)CC1 | 12.6 |
| O=C1/C(=C/c2cccc(Cl)c2)CSc2sccc21 | 16 |
| Cc1cc2nc(-c3ccc(SCc4ccc(C(=O)O)cc4)nc3)[nH]c2cc1C | 14.5 |
| O=C(O)CCC(=O)NNC(=O)c1cccs1 | 15.5 |
| COC(=O)C1C(O)CCC2CN3CCc4c([nH]c5ccccc45)C3CC21 (stereo not drawn) | 1.1 |
| CN1CSC2=C(C#N)C(c3cccc(OCc4ccccc4)c3)CC(=O)N2C1 (stereo not drawn) | 4.22 |
| Cc1ccc(Cl)cc1NC(=O)C1CCCN(S(C)(=O)=O)C1 (stereo not drawn) | 7.81 |
| CCOC(=O)c1sc2nc(C)nc(N3CCCCC3C)c2c1C (stereo not drawn) | -5.1 |
| CCOC(=O)c1c(NC(=S)Nc2ccc(F)cc2)sc2c1CCC2 | -21.8 |
| Cc1ccc(S(=O)(=O)Nc2ccc3c(c2)nc(CCN2CCCCC2)n3C)cc1 | -29.7 |
| CN(C)c1ccc(/C=C(\NC(=O)c2ccccc2)C(=O)NCc2ccncc2)cc1 | 4.78 |
| Cc1ccc(S(=O)(=O)c2cc3c(=O)n4ccccc4nc3n(Cc3ccco3)c2=N)cc1C | -6.2 |
| COc1ccc(CN2CCN(C(C)C(=O)N3CCc4ccccc43)CC2)cc1OC (stereo not drawn) | -52.3 |
| COC(=O)c1ccc(NC(=O)CN2CCN(S(=O)(=O)c3cc(Cl)ccc3OC)CC2)cc1 | 10.2 |
| COc1ccc(NC(=O)CN2CCN(S(=O)(=O)N(C)C)CC2)cc1 | 13.9 |

| SMILES | hERG current change (%, negative = inhibition) at 1uM [%] |
| --- | --- |
| CCCCN(C)C(=O)C1CCN(C/C(C)=C/c2ccccc2)CC1.O=C(O)C(=O)O | -54.3 |
| COc1cccc(CNC23CC4CC(CC(C4)C2)C3)c1OCc1ccccc1.Cl | 3.29 |
| O=C(CCN1CCN(c2ccccc2F)CC1)Nc1ccc(F)cc1 | 14.4 |
| CC(C)CN1CCC(=O)N([C@H](CO)c2ccccc2)CC1 | 12.6 |
| Cc1cccc(NC(=O)CSCc2nc3c(nnn3Cc3ccc(F)cc3)c(=O)[nH]2)c1C | 8.63 |
| O=C(CN1C(=O)NC2(CCCC2)C1=O)Nc1ccc(Cl)c(C(F)(F)F)c1 | 9.87 |
| Cc1ccc(N2CCN(CC(O)COc3ccc([N+](=O)[O-])cc3)CC2)cc1 (stereo not drawn) | -65.4 |
| Cc1cccc(-c2nc(CN3CCCC(C(=O)NC4CCCC4)C3)c(C)o2)c1 (stereo not drawn) | -26.4 |
| COc1ccc2[nH]c(CN3CCN(CC=C(C)C)C(CCO)C3)c(C)c2c1 (stereo not drawn) | 10.7 |
| CCCCN1CNC(=S)N(c2cc(C)ccc2C)C1 | 7.21 |
| CCN1CCN(c2cc(C)c3cc(NC(=S)NCCCOC)ccc3n2)CC1 | 12.1 |
| Cl.Fc1ccc(C(OCCN2CCCC2)c2ccc(Br)cc2)cc1 (stereo not drawn) | -66 |
| O=C1Nc2ccccc2N=C(c2ccccc2)C1N1CCOCC1 (stereo not drawn) | 18.1 |
| CCCN(CCC)CC(O)CN(c1ccccc1)S(=O)(=O)c1ccc(C)cc1 (stereo not drawn) | -88.6 |
| CCC(CC)NCCOC(=O)c1ccc([N+](=O)[O-])cc1 | -3.41 |
| CN1CCN(c2cnn(-c3ccccc3)c(=O)c2Br)CC1 | 13.2 |
| O=C(c1sc2cccc(F)c2c1Cl)N1CCN(c2ncccn2)CC1 | -65.4 |
| CC(=O)O.CN(C)Cc1cn(CCC(=O)O)c2ccccc12 | 10.9 |
| Cc1nc(SCCC(=O)O)c2cc(-c3ccccc3)sc2n1 | 6.67 |
| Cc1nnc(SCc2nnc(-c3ccccc3Br)o2)s1 | 18.8 |
| O=C1NC(=O)C(CCc2ccncc2)(CCc2ccncc2)C(=O)N1C1CCCCC1 | -69.7 |
| Nc1ncnc(Nc2c(F)cccc2F)n1 | 7.67 |
| CN(C)c1cccc(C(=O)OC(C(=O)Nc2ccc(Cl)cc2C(F)(F)F)c2ccccc2)c1 (stereo not drawn) | 0.322 |
| CCC(C)N(C(=O)COC(=O)c1ccccc1SCC(=O)N1CCCC1)C1CCS(=O)(=O)C1 (stereo not drawn) | 11.9 |
| CN(C)CCN=Cc1c(O)n(Cc2ccccc2)c(=O)c2ccccc12 | -6.8 |
| O=C(CCc1ccc(S(=O)(=O)NCCc2ccccc2)cc1)NCc1ccco1 | 6 |
| COc1ccc(C(=O)C2CCN(C(=O)c3ccc(OC)cc3)CC2)cc1 | -76 |
